Experimental findings from paper PMC7862700, “An all-to-all approach to the identification of sequence-specific readers for epigenetic DNA modifications on cytosine” are described below.

Assay in all cases: DAPPL (digital affinity profiling via proximity ligation, sequencing); 10 mM Tris-HCl pH 7.5, 50 mM NaCl, 1 mM DTT, 4% glycerol, room temperature, 30 min; GST-TFs on glutathione beads, 16-mer random dsDNA library, 0.1% formaldehyde crosslink after washing; high values mean tight binding
One experiment addresses T1, FLI1 (Homo sapiens, UniProt Q01543 1-452).
T1 sequence: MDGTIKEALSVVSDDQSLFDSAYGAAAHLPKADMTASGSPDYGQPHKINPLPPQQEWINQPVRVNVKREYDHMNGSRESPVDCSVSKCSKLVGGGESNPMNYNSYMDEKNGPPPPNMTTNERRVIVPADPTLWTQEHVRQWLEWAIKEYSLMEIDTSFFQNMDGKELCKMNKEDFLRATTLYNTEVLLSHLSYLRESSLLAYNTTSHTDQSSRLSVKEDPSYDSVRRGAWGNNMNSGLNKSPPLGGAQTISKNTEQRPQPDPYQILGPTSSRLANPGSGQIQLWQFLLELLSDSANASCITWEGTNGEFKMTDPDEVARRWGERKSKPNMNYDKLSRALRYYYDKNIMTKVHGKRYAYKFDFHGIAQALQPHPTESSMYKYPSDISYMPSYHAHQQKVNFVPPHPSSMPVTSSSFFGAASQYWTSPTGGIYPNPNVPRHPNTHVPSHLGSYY
As to conditions: protein: recombinant; tags: N-terminal GST; dsDNA, one strand shown. Put shortly:
(§1)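 Beads coated with glutathione captured GST-fused human transcription factors that had been expressed in yeast, and the factors were then given DNA barcodes and pooled with a tag-only sample. The pools were incubated with 200 nmole of a random double-stranded 16-mer DNA library in Tris/NaCl/DTT/glycerol buffer for 30 min at room temperature, washed, crosslinked with 0.1% formaldehyde and proximity-ligated with BsaI/T4 ligase at 37 °C for 1 h. PCR amplification and Illumina NextSeq500 sequencing came last. Binding signal is each hexamer's read frequency for a factor divided by its frequency for the tag-only sample.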

For another experiment, the target named is T2, ELK1 (Homo sapiens, UniProt P19419 1-428).
T2 sequence: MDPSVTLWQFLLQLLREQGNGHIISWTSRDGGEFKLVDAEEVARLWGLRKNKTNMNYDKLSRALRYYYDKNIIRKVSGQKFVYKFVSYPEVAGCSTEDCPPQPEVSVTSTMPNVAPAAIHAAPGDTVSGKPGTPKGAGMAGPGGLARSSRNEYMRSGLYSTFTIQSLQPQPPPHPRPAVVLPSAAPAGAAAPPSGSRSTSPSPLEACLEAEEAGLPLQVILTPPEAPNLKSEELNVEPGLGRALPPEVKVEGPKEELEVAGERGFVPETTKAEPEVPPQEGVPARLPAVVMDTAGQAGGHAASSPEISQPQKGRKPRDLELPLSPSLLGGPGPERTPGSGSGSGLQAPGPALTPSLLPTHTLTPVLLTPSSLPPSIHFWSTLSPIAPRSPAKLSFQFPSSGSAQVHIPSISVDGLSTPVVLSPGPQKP
The conditions noted are these: protein: recombinant; tags: N-terminal GST; dsDNA, one strand shown. Put shortly: as §1

The target of a further experiment is T3, GABPA (Homo sapiens, UniProt Q06546 1-454).
T3 sequence: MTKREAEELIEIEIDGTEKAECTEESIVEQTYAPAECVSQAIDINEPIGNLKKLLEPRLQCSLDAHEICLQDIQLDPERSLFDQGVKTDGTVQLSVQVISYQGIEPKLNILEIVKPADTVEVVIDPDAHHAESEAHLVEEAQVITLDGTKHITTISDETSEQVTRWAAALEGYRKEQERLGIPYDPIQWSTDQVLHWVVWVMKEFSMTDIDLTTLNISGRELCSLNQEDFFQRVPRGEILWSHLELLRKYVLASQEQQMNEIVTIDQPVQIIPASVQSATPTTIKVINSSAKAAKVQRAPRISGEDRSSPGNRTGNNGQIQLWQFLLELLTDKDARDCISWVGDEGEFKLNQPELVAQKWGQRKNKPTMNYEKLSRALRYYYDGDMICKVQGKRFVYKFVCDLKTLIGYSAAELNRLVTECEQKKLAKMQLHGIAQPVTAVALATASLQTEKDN
The conditions noted are these: protein: recombinant; tags: N-terminal GST; dsDNA, one strand shown. Put shortly:
as §1

For the next experiment, the target named is T4, ERG (Homo sapiens, UniProt P11308 1-479).
T4 sequence: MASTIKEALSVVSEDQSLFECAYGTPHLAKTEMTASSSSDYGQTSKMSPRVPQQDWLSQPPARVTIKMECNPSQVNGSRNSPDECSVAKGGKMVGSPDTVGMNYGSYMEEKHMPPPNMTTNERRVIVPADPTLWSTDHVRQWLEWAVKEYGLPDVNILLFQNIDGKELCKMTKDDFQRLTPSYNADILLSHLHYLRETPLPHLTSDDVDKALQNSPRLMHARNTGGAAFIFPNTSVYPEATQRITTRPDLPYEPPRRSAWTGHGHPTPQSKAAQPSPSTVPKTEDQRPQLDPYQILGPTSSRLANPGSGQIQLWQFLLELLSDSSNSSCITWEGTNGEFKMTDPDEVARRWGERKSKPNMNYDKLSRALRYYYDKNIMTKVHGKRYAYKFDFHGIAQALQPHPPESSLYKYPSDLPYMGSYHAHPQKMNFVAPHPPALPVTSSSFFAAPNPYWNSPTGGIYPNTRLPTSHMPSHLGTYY
The conditions noted are these: protein: recombinant; tags: N-terminal GST; dsDNA, one strand shown. In outline: as §1

The next experiment deals with ELF1 (Homo sapiens, UniProt P32519 1-619). As to conditions: protein: recombinant; tags: N-terminal GST; dsDNA, one strand shown. In outline: as §1
Chain of ELF1 (P32519 whole entry): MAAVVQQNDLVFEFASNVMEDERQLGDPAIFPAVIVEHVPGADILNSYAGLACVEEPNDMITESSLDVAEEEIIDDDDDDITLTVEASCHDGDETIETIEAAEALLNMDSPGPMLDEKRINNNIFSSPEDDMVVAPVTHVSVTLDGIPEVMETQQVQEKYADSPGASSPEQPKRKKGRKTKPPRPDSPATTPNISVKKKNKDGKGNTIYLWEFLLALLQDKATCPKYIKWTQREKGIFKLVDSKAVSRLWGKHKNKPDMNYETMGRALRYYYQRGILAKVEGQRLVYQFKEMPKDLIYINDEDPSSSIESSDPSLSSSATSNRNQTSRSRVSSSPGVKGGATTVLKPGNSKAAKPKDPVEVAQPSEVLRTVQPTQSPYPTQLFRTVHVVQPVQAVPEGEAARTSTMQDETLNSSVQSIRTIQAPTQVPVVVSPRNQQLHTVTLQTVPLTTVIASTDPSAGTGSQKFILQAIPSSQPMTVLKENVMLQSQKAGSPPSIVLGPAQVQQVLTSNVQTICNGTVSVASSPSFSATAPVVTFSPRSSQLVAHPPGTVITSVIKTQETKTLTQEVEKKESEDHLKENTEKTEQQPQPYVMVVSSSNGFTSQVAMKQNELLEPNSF
For a further experiment, the target named is T5, EHF (Homo sapiens, UniProt Q9NZC4 1-300).
T5 sequence: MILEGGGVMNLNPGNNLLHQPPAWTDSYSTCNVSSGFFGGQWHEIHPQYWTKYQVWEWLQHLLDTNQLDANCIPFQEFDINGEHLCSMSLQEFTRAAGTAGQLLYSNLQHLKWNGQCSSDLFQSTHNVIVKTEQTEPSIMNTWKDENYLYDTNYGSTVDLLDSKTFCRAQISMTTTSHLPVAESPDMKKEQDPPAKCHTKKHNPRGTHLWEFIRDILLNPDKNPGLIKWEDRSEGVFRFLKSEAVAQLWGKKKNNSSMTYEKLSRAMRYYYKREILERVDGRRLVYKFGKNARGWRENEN
The conditions noted are these: protein: recombinant; tags: N-terminal GST; dsDNA, one strand shown. In outline:
as §1

The target in the next experiment is SPI1 (Homo sapiens, UniProt P17947 1-270). As to conditions: protein: recombinant; tags: N-terminal GST; dsDNA, one strand shown. In outline:
as §1

A further experiment has as its target SPIB (Homo sapiens, UniProt Q01892 1-262). The conditions noted are these: protein: recombinant; tags: N-terminal GST; dsDNA, one strand shown. In outline: as §1
The target of the next experiment is T6, ELK3 (Homo sapiens, UniProt P41970 1-407).
T6 sequence: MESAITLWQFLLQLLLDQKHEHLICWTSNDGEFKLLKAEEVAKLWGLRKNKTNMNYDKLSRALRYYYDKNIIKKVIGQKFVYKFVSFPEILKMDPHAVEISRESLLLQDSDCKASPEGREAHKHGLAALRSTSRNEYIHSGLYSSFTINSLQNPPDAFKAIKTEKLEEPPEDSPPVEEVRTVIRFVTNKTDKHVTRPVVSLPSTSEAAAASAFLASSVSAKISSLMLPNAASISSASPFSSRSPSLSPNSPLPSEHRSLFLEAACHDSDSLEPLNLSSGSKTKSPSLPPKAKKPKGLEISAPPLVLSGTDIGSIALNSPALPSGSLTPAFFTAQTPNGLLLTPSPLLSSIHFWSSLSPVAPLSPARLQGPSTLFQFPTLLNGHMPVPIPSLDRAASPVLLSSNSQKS
As to conditions: protein: recombinant; tags: N-terminal GST; dsDNA, one strand shown. In outline: as §1

Another experiment deals with T7, FEV (Homo sapiens, UniProt Q99581 1-238).
T7 sequence: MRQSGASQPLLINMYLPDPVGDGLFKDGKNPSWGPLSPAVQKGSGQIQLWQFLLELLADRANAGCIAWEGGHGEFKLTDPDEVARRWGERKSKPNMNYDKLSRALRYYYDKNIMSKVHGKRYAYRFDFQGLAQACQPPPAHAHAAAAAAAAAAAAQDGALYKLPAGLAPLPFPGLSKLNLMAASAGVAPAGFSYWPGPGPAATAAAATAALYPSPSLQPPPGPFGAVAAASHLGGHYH
As to conditions: protein: recombinant; tags: N-terminal GST; dsDNA, one strand shown. Put shortly:
as §1

In a further experiment the target is ETV5 (Homo sapiens, UniProt P41161 1-510). The conditions noted are these: protein: recombinant; tags: N-terminal GST; dsDNA, one strand shown. In outline: as §1
Chain of ETV5 (P41161 whole entry): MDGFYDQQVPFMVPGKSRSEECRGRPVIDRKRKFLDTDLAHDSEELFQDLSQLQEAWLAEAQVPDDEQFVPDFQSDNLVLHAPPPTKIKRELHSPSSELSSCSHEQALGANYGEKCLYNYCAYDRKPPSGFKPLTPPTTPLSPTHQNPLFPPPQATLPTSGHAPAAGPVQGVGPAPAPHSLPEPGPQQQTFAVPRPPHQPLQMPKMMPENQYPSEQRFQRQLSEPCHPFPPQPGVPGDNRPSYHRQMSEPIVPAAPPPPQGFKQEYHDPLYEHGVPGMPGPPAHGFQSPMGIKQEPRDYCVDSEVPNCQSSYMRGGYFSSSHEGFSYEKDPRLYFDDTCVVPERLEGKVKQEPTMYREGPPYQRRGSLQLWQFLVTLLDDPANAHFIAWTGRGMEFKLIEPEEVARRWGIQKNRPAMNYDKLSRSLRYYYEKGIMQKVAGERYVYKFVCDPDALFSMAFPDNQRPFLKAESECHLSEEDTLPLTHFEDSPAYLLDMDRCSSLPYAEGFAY
The next experiment concerns the target HSF1 (Homo sapiens, UniProt Q00613 1-529). The conditions noted are these: protein: recombinant; tags: N-terminal GST; chain copies: 3; dsDNA, one strand shown. In outline: as §1
The target in a further experiment is T8, SPIC (Homo sapiens, UniProt Q8N5J4 1-248).
T8 sequence: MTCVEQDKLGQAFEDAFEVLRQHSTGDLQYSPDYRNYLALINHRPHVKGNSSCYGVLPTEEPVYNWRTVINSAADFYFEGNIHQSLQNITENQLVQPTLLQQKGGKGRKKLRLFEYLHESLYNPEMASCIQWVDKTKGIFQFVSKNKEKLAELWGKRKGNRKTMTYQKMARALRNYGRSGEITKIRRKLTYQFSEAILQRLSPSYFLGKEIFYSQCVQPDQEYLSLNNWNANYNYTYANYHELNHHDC
The conditions noted are these: protein: recombinant; tags: N-terminal GST; dsDNA, one strand shown. In outline: as §1

A further experiment concerns the target ELF4 (Homo sapiens, UniProt Q99607 1-663). The conditions noted are these: protein: recombinant; tags: N-terminal GST; dsDNA, one strand shown. Put shortly:
as §1

The next experiment addresses T9, ETV2 (Homo sapiens, UniProt O00321 1-342).
T9 sequence: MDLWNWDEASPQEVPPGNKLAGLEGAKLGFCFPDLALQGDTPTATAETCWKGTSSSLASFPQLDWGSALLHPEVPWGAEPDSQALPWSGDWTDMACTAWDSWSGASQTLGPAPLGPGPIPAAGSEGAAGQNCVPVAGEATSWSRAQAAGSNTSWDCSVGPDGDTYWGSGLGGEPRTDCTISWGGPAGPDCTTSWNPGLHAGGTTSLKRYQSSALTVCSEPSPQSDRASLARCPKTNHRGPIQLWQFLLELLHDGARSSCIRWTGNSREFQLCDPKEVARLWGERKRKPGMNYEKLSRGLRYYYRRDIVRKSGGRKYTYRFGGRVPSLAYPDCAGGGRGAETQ
The conditions noted are these: protein: recombinant; tags: N-terminal GST; dsDNA, one strand shown. Put shortly: as §1

For the next experiment, the target named is T10, ELF3 (Homo sapiens, UniProt P78545 1-371).
T10 sequence: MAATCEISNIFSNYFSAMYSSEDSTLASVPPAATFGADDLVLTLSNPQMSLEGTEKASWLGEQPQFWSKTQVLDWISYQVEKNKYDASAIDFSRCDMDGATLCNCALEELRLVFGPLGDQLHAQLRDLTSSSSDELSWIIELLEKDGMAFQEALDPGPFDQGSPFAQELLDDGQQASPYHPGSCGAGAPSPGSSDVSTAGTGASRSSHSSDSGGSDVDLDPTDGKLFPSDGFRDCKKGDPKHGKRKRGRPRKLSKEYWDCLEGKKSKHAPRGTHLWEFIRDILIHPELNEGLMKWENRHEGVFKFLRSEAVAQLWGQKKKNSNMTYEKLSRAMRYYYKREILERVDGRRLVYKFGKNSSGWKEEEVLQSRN
The conditions noted are these: protein: recombinant; tags: N-terminal GST; dsDNA, one strand shown. In outline: as §1

The target in another experiment is ETV1 (Homo sapiens, UniProt P50549 1-477). As to conditions: protein: recombinant; tags: N-terminal GST; dsDNA, one strand shown. In outline:
as §1

Chain of SPIB (Q01892 whole entry): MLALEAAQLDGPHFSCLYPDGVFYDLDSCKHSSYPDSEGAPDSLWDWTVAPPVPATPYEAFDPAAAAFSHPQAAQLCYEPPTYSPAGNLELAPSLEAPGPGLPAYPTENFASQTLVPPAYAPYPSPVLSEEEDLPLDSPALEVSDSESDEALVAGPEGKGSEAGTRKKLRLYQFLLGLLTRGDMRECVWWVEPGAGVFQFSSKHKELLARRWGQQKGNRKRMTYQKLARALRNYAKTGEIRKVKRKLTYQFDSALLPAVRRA
Chain of HSF1 (Q00613 whole entry): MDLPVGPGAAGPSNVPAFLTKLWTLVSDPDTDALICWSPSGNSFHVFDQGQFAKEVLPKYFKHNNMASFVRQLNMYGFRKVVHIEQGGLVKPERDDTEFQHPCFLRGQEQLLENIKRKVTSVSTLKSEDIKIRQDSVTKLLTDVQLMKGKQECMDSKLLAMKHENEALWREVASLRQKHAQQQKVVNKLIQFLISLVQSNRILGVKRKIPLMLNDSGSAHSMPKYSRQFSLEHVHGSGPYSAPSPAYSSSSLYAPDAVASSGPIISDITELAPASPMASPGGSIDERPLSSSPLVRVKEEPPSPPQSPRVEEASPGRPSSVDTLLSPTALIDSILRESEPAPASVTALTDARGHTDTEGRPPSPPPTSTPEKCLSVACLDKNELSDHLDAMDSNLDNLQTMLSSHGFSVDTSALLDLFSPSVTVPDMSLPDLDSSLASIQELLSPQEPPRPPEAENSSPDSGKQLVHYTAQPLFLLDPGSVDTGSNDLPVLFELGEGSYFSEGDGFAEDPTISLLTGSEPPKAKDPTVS
Chain of ETV1 (P50549 whole entry): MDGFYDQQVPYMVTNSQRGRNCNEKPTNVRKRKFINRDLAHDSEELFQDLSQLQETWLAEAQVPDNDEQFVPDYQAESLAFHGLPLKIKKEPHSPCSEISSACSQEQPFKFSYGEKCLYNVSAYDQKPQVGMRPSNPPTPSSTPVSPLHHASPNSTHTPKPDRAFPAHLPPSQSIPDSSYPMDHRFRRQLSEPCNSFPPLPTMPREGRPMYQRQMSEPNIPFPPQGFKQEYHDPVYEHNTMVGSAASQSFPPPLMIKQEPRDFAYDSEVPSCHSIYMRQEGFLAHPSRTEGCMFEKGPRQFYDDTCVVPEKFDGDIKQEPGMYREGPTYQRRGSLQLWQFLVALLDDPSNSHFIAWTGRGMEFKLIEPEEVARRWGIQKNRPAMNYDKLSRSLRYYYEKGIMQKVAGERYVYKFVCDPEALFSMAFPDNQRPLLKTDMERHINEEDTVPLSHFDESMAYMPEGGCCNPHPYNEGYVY
Chain of ELF4 (Q99607 whole entry): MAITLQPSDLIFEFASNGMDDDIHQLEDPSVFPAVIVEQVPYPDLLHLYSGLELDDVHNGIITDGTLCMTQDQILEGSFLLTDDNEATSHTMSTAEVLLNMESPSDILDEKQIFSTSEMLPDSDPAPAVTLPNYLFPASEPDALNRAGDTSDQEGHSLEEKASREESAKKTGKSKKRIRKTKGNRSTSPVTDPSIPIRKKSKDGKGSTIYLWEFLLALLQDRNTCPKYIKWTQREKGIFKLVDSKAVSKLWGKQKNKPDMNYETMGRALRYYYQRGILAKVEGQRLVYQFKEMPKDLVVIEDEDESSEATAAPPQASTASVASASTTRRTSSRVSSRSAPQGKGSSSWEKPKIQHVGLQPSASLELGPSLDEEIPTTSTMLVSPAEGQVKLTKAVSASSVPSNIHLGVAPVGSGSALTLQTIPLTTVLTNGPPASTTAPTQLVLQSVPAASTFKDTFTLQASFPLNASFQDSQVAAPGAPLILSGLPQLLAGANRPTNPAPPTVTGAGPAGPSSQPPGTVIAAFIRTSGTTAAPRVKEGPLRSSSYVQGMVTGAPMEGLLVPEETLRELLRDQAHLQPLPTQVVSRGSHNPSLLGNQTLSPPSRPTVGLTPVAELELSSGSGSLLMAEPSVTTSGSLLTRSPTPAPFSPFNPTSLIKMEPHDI

For GTTTTC, the binding signal with FLI1 was 1.19 fold enrichment (6-mer frequency, TF over GST control); in the experiment with ELK1, 1.2 fold enrichment (6-mer frequency, TF over GST control); in the experiment with GABPA it was 1.23 fold enrichment (6-mer frequency, TF over GST control); in the experiment with ERG, 1.24 fold enrichment (6-mer frequency, TF over GST control); in the experiment with ELF1, 1.15 fold enrichment (6-mer frequency, TF over GST control); in the experiment with EHF, 1.28 fold enrichment (6-mer frequency, TF over GST control). In addition, the binding signal is 1.17 fold enrichment (6-mer frequency, TF over GST control) with SPI1; 1.2 fold enrichment (6-mer frequency, TF over GST control) in the experiment with SPIB; 1.23 fold enrichment (6-mer frequency, TF over GST control) with ELK3; 1.21 fold enrichment (6-mer frequency, TF over GST control) with FEV; 1.24 fold enrichment (6-mer frequency, TF over GST control) with ETV5; 1.13 fold enrichment (6-mer frequency, TF over GST control) with HSF1. Moreover, the binding signal in the experiment with SPIC is 1.1 fold enrichment (6-mer frequency, TF over GST control); in the experiment with ELF4, 1.2 fold enrichment (6-mer frequency, TF over GST control); in the experiment with ETV2 it was 1.25 fold enrichment (6-mer frequency, TF over GST control); with ELF3, 1.32 fold enrichment (6-mer frequency, TF over GST control); with ETV1, 1.13 fold enrichment (6-mer frequency, TF over GST control).
